Hit rate of the full screen: of about 1,500 compounds, about 430 (29%) were called active. Only a sample is shown. Measured potencies and affinities stand elsewhere. A number with no mark means an inactive call. How the calls were made is not given here.

The experiment is described as follows: glucose-independent GLuc insulin release activation – cell-based, INS-1E, Gaussia luciferase, luminescence, cherry-pick, counter-screen for glucose-dependent insulin secretion activators, dose response (AID 977606).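 Further: 0% = median of neutral control wells.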 As to conditions: INS-1E Gaussia luciferase insulin secretion, no glucose, 100% = twice neutral-control luminescence; series mostly up to 35 µM; activation: at the top concentration.
On to `Cn1c(=O)c2[nH]c(SCc3ccccn3)nc2n(C)c1=S`, for which the “activation” value was -18.9%. In the case of `O=C(NCCN1CCN(C(=O)c2ccccc2Cl)CC1)C(=O)NCc1ccccc1`, the “activation” value is 6.21%. Then `CC(=O)Nc1nc(NCc2ccccc2Cl)n(-c2ccccc2)n1`, with 6.24%; and `CC(C)Nc1nc(Nc2ccc(C(N)=O)cc2)c2sccc2n1`, with 39.4%; and `CCSc1nnc2ccc(-c3cccs3)nn12`, with 2.37%. `O=C(CCS(=O)(=O)c1ccc(Cl)cc1)Nc1ccc(N2CCOCC2)cc1`: the “activation” value was 1.26%. On to `COc1ccc(/C=C/c2nc(C#N)c(NCCN(C)C)o2)cc1OC`, for which the “activation” value is -17.3%. For `CCOC(=O)C1(C)CCCCN1C(=O)c1cccc(Cl)c1` (stereo not drawn) the value was 5.65%; for `CCCCNC(=O)C1(C)CCN1C(=O)c1cc2ccccc2s1` (stereo not drawn), 9.86%. For `CCc1nc(N)nc2c1C(=O)CC(C)(C)C2` the value was 7.91%; for `COc1ccc(CCN2C(=O)CC(Cc3ccccc3)C2=O)cc1OC` (stereo not drawn), -4.36%; for `CNc1ccc(-c2ccccc2OC)cn1`, -3.6%. Consider `CCOC(=O)c1c(S(=O)(=O)NCCc2ccc(OC)c(OC)c2)c(C)n(C)c1C`, for which the “activation” value was 3.38%.

As to `COc1ccc(-c2nc3cccc(C)n3c2NCc2ccco2)cc1OC`, the “activation” value is 12.7%.

Take `COc1ccc(CCNC(=O)CCn2c(=O)c3ccccc3n(CC(=O)NCC3CCCO3)c2=O)cc1OC` (stereo not drawn): the “activation” value was -5.57%.

In the case of `COc1ccc(-c2noc(CCC(=O)Nc3cccnc3)n2)cc1OC`, the “activation” value is -7.28%.

As for `Cc1cc(NS(=O)(=O)c2ccc(NC(=O)C(C)Oc3ccccc3Cl)cc2)no1` (stereo not drawn), the “activation” value is -2.54%. As for `CC1(C)CC(=O)C(C=NC2CC(C)(C)NC(C)(C)C2)=C(O)C1`, the “activation” value was 6.48%. Then `COCCNc1nc(NC(C)C)nc2ccsc12`, with 26.7%. For `CCn1nnnc1NCc1ccc(OCc2c(F)cccc2Cl)c(OC)c1` the value was -2.98%; for `COCCN1Cc2cccc(C(=O)NCc3ccccc3OC)c2C1=O`, -9.74%; for `COc1cc2ccc(C(C)=O)cc2cc1OC`, 0.658%. For `COc1ccc2ccc(=O)oc2c1CC=C(C)C` the value was -9.17%; for `Cc1ccc(NC(=O)CN(C(=O)N2CCN(C)CC2)S(=O)(=O)c2ccc(C)cc2)cc1`, 14.7%; for `FC(F)(F)c1cc(CCN2CCNC[C@@H]2Cc2ccccc2)cc(C(F)(F)F)c1`, 1100%. As for `NC(=O)C1CCN(C(=O)CCNS(=O)(=O)c2ccccc2F)CC1`, the “activation” value was 2.4%. For `COc1ccccc1C(OC(=O)c1cccs1)C(=O)NCC1CCCO1` (stereo not drawn) the value was -14.5%. For `CC(=O)Nc1cccc(-n2c(=O)n(Cc3ccccc3)c(=O)c3[nH]cnc32)c1` the value was -4.52%; for `O=C(c1cccs1)N(Cc1cccc(F)c1)C1CCS(=O)(=O)C1` (stereo not drawn), 0.85%; for `C/C(=N/Oc1nc(C)cc(C)n1)c1ccc(F)cc1`, -0.472%.

As to `C=CCn1c(O)c(N=NC(=O)CNC(=O)c2ccco2)c2ccccc21`, the “activation” value was 1.45%. Then `CC(C)COC(=O)N1C[C@H](O)C[C@H]1C(=O)Nc1ccc(Cl)cc1`, with -11.9%; and `COc1ccc(CNC(=O)c2cnn3c(C(F)F)cc(C)nc23)cc1`, with -10.7%; and `Cn1cc(C(=O)NCC(=O)Nc2ccccc2Br)cn1`, with 5.93%.

With `COc1ccccc1-c1cnc2c(Nc3cccc(OC(F)(F)C(F)F)c3)nccn12`, the “activation” value was 7.41%. For `O=C1CC(NS(=O)(=O)c2cccs2)CN1c1cccc(F)c1` (stereo not drawn) the value was -8.56%; for `CC1(C)Cc2c(cnn2-c2ccccc2)C(NC(=O)CCN2CCCC2=O)C1` (stereo not drawn), 14.1%; for `COc1ccc(C2CC(c3ccc(OC)c(OC)c3)=NN2C(=O)c2ccccc2)cc1` (stereo not drawn), -16.4%. `Cc1ccccc1Cc1c(C)nc2c(C(=O)NCc3ccco3)cnn2c1C`: the “activation” value is -8.95%. For `COc1ccc(-c2cc(C(F)(F)F)n3nc(C(=O)O)cc3n2)cc1OC`, the “activation” value is -2.77%. For `Cn1nnnc1Sc1ncnc2scc(-c3ccc(F)cc3)c12` the value was 3.39%; for `CCOc1nc(CC(C)C)c2c(c1C#N)CC(C)(C)OC2`, 25.1%; for `CCOc1ncccc1C(=O)Nc1ccccc1F`, 40.5%. Then `CCOc1nc(Nc2ccccc2F)nc(OCC)n1`, with -6.36%; and `COc1ccc(NC(=O)C2(c3ccc(NC(=O)c4ccc(OC)cc4)cc3)CCCC2)cc1`, with 2.88%; and `Cc1cccc(C(=O)NC(=S)NNC(=O)COc2c(C)cccc2C)c1`, with -83.5%.

Consider `COc1ccc(C(=O)Nc2ccccc2C(=O)Nc2ccncc2)cc1`, for which the “activation” value is 9.94%. In the case of `CC(=O)c1cccc(NC(=O)CCC(=O)Oc2ccc(C)cc2)c1`, the “activation” value was 5.01%.

As for `CCOc1ncccc1C(=O)Nc1cccc(S(=O)(=O)NC2=NCCC2)c1`, the “activation” value was -8.06%.

Regarding `C/C(Cl)=C\Cn1c(N2CCCC2)nc2c1c(=O)[nH]c(=O)n2C`, the “activation” value was -19.4%. Then `CCCCn1c(N2CCCC2)nc2c1c(=O)[nH]c(=O)n2C`, with -16%; and `COc1cc2c(cc1OC)-c1cc(N3CCc4ccccc43)nc(=O)n1CC2`, with 3.37%; and `Cc1nc2c(c(N3CCOCC3)n1)OCC(=O)N2`, with -0.243%.

Consider `COc1ccc(OCCCCN(C)Cc2ccccc2)cc1`, for which the “activation” value was -3.62%. For `CCC(C)c1ccccc1OCCn1ccnc1` (stereo not drawn) the value was -5.27%; for `CC1(C(=O)NS(=O)(=O)c2ccc(Cl)s2)CCN1C(=O)C1(c2ccc(Cl)cc2)CCC1` (stereo not drawn), 27.2%. Then `CC1(C(=O)N2CCCCC2)CCN1C(=O)C1(c2ccccc2)CC1` (stereo not drawn), with -6.38%; and `Cc1noc(C)c1S(=O)(=O)NC(=O)C1(C)CCN1C(=O)C1(c2ccc(Cl)cc2)CCC1` (stereo not drawn), with -1.31%. For `CC1(C(=O)NS(=O)(=O)c2ccc(C#N)cc2)CCN1C(=O)C1(c2ccccc2)CCCC1` (stereo not drawn) the value was 40.5%; for `COC(=O)COc1ccc(C)cc1-n1nc2ccccc2n1`, 10.7%; for `O=c1[nH]c(CN2CCN(c3ccc(O)cc3)CC2)nc2scc(-c3ccc(Cl)cc3)c12`, -12%. For the molecule `O=C(NCc1ccccc1)c1cccnc1Sc1ccccc1`, the “activation” value is -8.65%. Regarding `CCC(O)c1nc2ccccc2n1CCc1ccccc1` (stereo not drawn), the “activation” value was -0.99%.

As for `CC1(C)Cc2c(c(-c3ccco3)nc3n[nH]c(N)c23)CO1`, the “activation” value is -8.85%.

Consider `COc1ccc(CCNC(=O)CN2c3cccc4cccc(c34)S2(=O)=O)cc1OC`, for which the “activation” value is -3.21%. On to `Fc1cccc(-c2nnn3c2nc(Cl)c2ccccc23)c1`, for which the “activation” value is 24.5%.

In the case of `CC(=O)c1c(C)oc2ccc(NS(=O)(=O)c3ccc(F)cc3C)cc12`, the “activation” value is -3.96%. As for `CCOC(=O)Cc1nn(Cc2ccccc2)c(=O)c2ccccc12`, the “activation” value was 15.4%. Then `O=S(=O)(Nc1ccc(-c2ccc3nncn3n2)cc1)c1ccccc1Cl`, with -6.46%; and `Cc1nc(N)c(C#N)c(-c2cccnc2)c1C`, with -19.6%; and `N#Cc1c(-c2ccncc2)cc(-c2ccc(F)cc2)nc1N`, with -5.57%.

Regarding `COc1ccc(Cn2c(=O)c3[nH]cnc3n(-c3ccccc3C)c2=O)cc1`, the “activation” value was 14.1%.

Turning to `CC(=O)c1ccc2c(c1)N(Cc1ccccc1)C(=O)C(C)S2` (stereo not drawn), the “activation” value is 12%.

In the case of `Cc1ccc(OCC(=O)NNC(=O)CCC(=O)Nc2ccc(C)cc2C)cc1`, the “activation” value is 1.3%.

`Cc1ccccc1NC(=O)c1ccc(OCc2c(C)noc2C)cc1`: the “activation” value is 11.2%.

For the molecule `COc1ccc(CO/N=C/c2c(C)[nH]c(=O)[nH]c2=O)cc1`, the “activation” value was -0.658%. In the case of `CCc1nc2c(nnn2Cc2ccc(F)cc2)c(=O)[nH]1`, the “activation” value is 9.33%.

For `Cc1ccccc1-c1n[nH]c(=S)n1/N=C/c1c(C)nn(-c2ccccc2)c1C`, the “activation” value is 1.57%. With `S=c1[nH]nc(-c2ccccc2)n1/N=C/c1c[nH]c2ccccc12`, the “activation” value was 4.19%. Then `CCOC(=O)c1oc2cc(O)cc(C)c2c1C`, with -5.39%; and `C=CCNc1sc(C(=O)C2CC2)c(N)c1C#N`, with 0.874%; and `Cc1cccc(N2CCN(C(=O)c3cccn4c(=O)c5c(C)c(C)sc5nc34)CC2)c1C`, with 43.9%. Consider `Cc1ccc(F)cc1NC(=O)c1sc2ncn(CC(=O)N3CCN(c4ccccn4)CC3)c(=O)c2c1C`, for which the “activation” value is -27.8%. Then `COc1ccc(/C=N/Nc2ncnc3c2[nH]c2ccccc23)c(OC)c1OC`, with -2.72%; and `O=C(CCc1ccccc1)NNC(=O)COc1ccccc1Cl`, with -7%. Then `Cn1c(N)c(C(c2ccccc2)c2c(N)n(C)c(=O)n(C)c2=O)c(=O)n(C)c1=O`, with -9.7%. Then `O=c1cc(Cl)[nH]c(=O)n1Cc1ccccc1`, with 11.3%. With `O=c1cc(-c2ccncc2)oc2c1ccc1ccccc12`, the “activation” value was 23.8%. On to `CC(C)Cn1c(Cc2ccccc2)n[nH]c1=S`, for which the “activation” value was 18.2%. In the case of `COc1ccc(S(=O)(=O)N(C)CC(=O)Nc2ccc3c(c2)OCCO3)cc1OC`, the “activation” value is 16.4%. For `O=C(O)Cc1ccc(NS(=O)(=O)c2ccc3c(c2)OCCO3)cc1` the value was 24.3%; for `O=C(NCc1ccccc1)C(c1ccncc1)n1c(=O)c(-c2ccccc2)nc2ccccc21` (stereo not drawn), 28.8%. For `O=C(COc1ccccc1)Nc1ccccc1C(=O)NC1CC1` the value was -7.06%; for `CN1CCC(N(C)S(=O)(=O)c2ccc(NC(=O)COc3cccc(Cl)c3)cc2)CC1`, -23.8%; for `N#CC1=C(N)Oc2n[nH]c(-c3ccc(F)cc3)c2C1c1cccnc1` (stereo not drawn), 2.56%.

Consider `COc1ccc(CCNS(=O)(=O)c2cn(C)cn2)cc1OC`, for which the “activation” value is -16.4%. Regarding `NC1=NC[C@H](Cc2ccccc2)N1CCCCC1CCCCC1`, the “activation” value was 114%. For `CN=C1c2ccccc2CN1c1cccc(C(=O)OC)c1` the value was -4.38%. Consider `Cc1ccc(S(=O)(=O)/N=C2\CN(C)C(=O)N2C)cc1`, for which the “activation” value is -12.3%. Then `CSc1ccc(/C=N/N(C)S(=O)(=O)c2ccc(C)cc2)cc1`, with -4.63%; and `Cc1cc(Br)ccc1NC(=O)CN(C)C(=O)C1CSC2(C)CCC(=O)N12` (stereo not drawn), with 9.16%; and `Cc1ccc(NC2c3ncccc3C(=O)N2C2CCCCC2)cc1` (stereo not drawn), with 17.3%. Then `CCSc1nnc(-c2cccnc2)n1-c1ccc(C)c(Cl)c1`, with 5.24%.

Consider `COc1ccc(CCNC(=O)CCc2nc3ccccc3[nH]2)cc1OC`, for which the “activation” value is 5.63%. With `Cc1ccc(-c2cc(C(=O)Nc3nn[nH]n3)c3ccccc3n2)c(C)c1`, the “activation” value is -0.923%. Take `Cc1ccc(-c2nnc3sc(-c4ccncc4)nn23)cc1`: the “activation” value is 27.7%. In the case of `O=c1c2[nH]cnc2n(-c2ccc(F)cc2)c(=O)n1Cc1ccccc1`, the “activation” value was 10.5%.

On to `COc1ccc(S(=O)(=O)NC2CCCCC2)cc1C`, for which the “activation” value is 20.3%. For `O=C(Nc1ccccc1C(=O)N/N=C/c1ccccc1)c1ccco1` the value was -6.08%; for `Cc1cc(C(=O)NC(C)CCC(C)C)c2ccccc2n1` (stereo not drawn), 13.7%.

For the molecule `CONc1nc(NC(C)(C)C)nc(OCC#N)n1`, the “activation” value is -9.96%. `COc1ccc(CCN(C)C(=O)c2oc3ccccc3c2C)cc1OC`: the “activation” value was -10.6%. Regarding `COc1ccc2oc(C(=O)Nc3nnc(C)s3)c(C)c2c1`, the “activation” value was -19.6%.

These data come from PubChem BioAssay AID977606 (Broad Institute, 2014).
